Measurements: PubChem BioAssay (NCATS)
Results filed as inconclusive are left out. Calls of active or inactive are those of the source. Unless noted, calls come from the whole dose curve; as a rule, active = well fitted curve in either direction with a large enough effect (not every such curve was filed as active); inconclusive = small, poorly fitted or top-dose-only effect, or another doubt; inactive = flat fitted curve, though single readings scatter.

Experiments:
[1] = target: Lysosomal acid glucosylceramidase (Homo sapiens) (UniProt P04062); experiment: Glucocerebrosidase-p2 (AID 348; in the data active = potency below about 10 µM; note: potency is the fitted concentration of half-maximal effect); details: purified GBA, blue fluorogenic substrate, 40 min
Outline: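 Compounds titrated from 0.6 nM upwards against 0.2 nM enzyme in pH 5.9 citric acid/KH2PO4, taurocholate, tween-20; blue fluorogenic substrate 80 uM, 40 min room temperature, stopped and read Ex 365/Em 440 for AC50.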

[2] = AP1 Signaling Pathway (AID 357); details: ME-180 AP-1-bla reporter, EGF-induced, beta-lactamase ratio, 5 h; at 7.69 µM (top of the series) unless noted;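 note: ME-180 reporter cells stimulated with EGF at its EC50 level; % is set by controls: 0 for no effect and ±100 for the full control effect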
Outline: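 In this screen, ME-180 cells in Opti-MEM with 0.5% dialyzed FBS received EC50 EGF and compound titrations for 5 h. AP-1 reporter beta-lactamase was detected via CCF4 ratio, giving AC50 for positive and negative modulators.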

[3] = NFAT Signaling Pathway (AID 444); details: Jurkat NFAT-bla M1, carbachol, beta-lactamase ratio, 5 h; at 7.69 µM (top of the series) unless noted;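 note: carbachol stimulus at about its EC50 of 1 µM final; % is set by controls: 0 for no effect and ±100 for the full control effect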
Outline: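 Jurkat cells carrying an NFAT-driven β-lactamase reporter and co-transfected muscarinic M1 receptor were treated with compound plus carbachol (1 uM final, an EC50 level) for 5 h at 37 °C. CCF4 loading followed for 1 h at RT; 460/530 nm ratio gave %activity.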

[4] = Stat Signaling Pathway (AID 446); details: ME-180 SIE beta-lactamase reporter, IL-6 stimulated, 5 h; at 7.69 µM (top of the series) unless noted;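 note: ME-180 cervical cancer cells given 40 pM IL-6 alongside compound; SIE-controlled beta-lactamase reporter measured as 460/530 nm FRET emission ratio; % is set by controls: 0 for no effect and ±100 for the full control effect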
Outline: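 ME-180 SIE-bla cells; overnight plating; cpd + IL-6 40 pM, 5 h, 37 C; LiveBLAzer 2.5 h RT; 460/530 nm emission ratio. Normalized to 300 pM IL-6 and 125 nM JAK inhibitor controls.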

[5] = target: Glucocorticoid receptor (Homo sapiens) (UniProt P04150); experiment: GR-GFP Redistribution (AID 450;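 active = compounds whose dose series gives a full or clear partial fitted curve of increased nuclear translocation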; note: potency is the fitted concentration of half-maximal effect); details: U2OS GR-GFP nuclear translocation, laser cytometry, 2 h
[6] = target: Glucocorticoid receptor (Homo sapiens) (UniProt P04150); experiment: GR-EFC Redistribution (AID 451; calls by dose curve; note: potency is the fitted concentration of half-maximal effect); details: CHO-K1 GR-EFC translocation, beta-gal luminescence, 2 h
Outline: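 CHO-K1 cells stably expressing nuclear-localized β-gal enzyme acceptor and GR fused C-terminally to the enzyme donor fragment; ligand-driven nuclear translocation restores β-gal by complementation. Compounds titrated up to 46 uM final, 2 h at 37 °C; luminescence read.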

[7] = target: Mitogen-activated protein kinase 10 (Mus musculus) (UniProt Q61831); experiment: JNK3 AlphaScreen Assay (AID 530); details: JNK3 lysate, c-Jun phosphorylation; series mostly up to 11.4 µM;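 note: kinase came from lysate of stimulated human HepG2 cells; signal reports phosphorylation of biotinylated GST-cJun 1-79 at Ser73 with 10 µM ATP; % is set by controls: 0 for no effect and ±100 for the full control effect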
Outline: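 Inhibitors reduce antibody binding to phosphorylated biotin-cJun, lowering AlphaScreen luminescence. Lysates from HepG2 cells pre-activated by IL-1beta plus TNF-alpha supplied JNK3; compounds were titrated.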

[8] = target: 3',5'-cyclic-AMP phosphodiesterase 4B (Homo sapiens) (UniProt Q07343); experiment: qHTS Assay for Inhibitors of PDE-IV (AID 607; active = well fitted activation curve with a large enough effect in the main read-out, with a control signal flat, not every such curve was filed as active; note: % of control where 0% means no effect); details: HEK293 ACTOne CNG channel cells, membrane potential fluorescence; series mostly up to 22.9 µM
Outline: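 ACTOne HEK293 cells carry a modified cAMP-gated CNG channel and express endogenous PDE4; plated 1000 cells/well, compounds up to 22.9 uM final. Membrane-potential dye fluorescence (ex 535/em 590) was read; parental cells received 10 uM forskolin + 100 uM RO 20-1724.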

Chain of 3',5'-cyclic-AMP phosphodiesterase 4B (Homo sapiens) (Q07343 whole entry, looked up): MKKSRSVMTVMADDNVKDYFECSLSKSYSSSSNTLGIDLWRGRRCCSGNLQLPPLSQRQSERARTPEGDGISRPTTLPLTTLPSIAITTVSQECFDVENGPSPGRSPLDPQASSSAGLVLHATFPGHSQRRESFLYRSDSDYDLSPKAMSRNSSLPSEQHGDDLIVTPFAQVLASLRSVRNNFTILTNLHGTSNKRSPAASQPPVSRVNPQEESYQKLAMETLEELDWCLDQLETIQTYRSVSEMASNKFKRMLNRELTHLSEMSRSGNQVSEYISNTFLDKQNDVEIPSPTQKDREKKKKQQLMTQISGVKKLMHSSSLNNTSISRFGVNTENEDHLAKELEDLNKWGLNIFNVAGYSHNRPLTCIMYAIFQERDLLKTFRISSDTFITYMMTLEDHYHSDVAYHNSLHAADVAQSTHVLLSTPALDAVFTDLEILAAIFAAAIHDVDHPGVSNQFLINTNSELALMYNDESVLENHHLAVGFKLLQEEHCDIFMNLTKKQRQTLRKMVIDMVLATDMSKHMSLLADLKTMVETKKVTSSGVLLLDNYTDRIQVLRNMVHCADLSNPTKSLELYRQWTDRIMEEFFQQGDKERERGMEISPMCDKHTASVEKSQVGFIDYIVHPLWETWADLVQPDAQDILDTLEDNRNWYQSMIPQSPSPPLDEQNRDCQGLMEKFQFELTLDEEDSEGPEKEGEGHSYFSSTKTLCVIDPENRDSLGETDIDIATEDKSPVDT
Chain of Glucocorticoid receptor (Homo sapiens) (P04150 whole entry, looked up, the tested form may be a part): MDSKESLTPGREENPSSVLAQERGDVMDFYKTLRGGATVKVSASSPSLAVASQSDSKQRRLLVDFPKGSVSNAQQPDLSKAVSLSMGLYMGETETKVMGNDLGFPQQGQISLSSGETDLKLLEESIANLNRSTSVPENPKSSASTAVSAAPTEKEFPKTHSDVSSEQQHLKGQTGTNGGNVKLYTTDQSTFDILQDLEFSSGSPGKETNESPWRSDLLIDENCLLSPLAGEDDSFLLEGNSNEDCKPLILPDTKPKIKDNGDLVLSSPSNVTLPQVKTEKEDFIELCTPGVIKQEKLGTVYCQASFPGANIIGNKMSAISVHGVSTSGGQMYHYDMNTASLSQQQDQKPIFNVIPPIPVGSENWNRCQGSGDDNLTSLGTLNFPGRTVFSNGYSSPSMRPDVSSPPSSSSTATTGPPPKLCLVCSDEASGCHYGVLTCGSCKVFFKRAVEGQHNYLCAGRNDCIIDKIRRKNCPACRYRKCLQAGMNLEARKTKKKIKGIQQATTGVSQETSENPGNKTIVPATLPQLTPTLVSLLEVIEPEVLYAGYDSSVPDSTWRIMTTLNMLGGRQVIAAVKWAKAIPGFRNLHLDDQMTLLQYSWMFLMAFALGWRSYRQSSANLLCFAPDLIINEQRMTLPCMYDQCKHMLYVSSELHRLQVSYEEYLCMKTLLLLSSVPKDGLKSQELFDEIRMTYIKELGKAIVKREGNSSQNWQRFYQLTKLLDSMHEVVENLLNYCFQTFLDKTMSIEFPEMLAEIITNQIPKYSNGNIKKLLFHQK
Chain of Lysosomal acid glucosylceramidase (Homo sapiens) (P04062 whole entry, looked up): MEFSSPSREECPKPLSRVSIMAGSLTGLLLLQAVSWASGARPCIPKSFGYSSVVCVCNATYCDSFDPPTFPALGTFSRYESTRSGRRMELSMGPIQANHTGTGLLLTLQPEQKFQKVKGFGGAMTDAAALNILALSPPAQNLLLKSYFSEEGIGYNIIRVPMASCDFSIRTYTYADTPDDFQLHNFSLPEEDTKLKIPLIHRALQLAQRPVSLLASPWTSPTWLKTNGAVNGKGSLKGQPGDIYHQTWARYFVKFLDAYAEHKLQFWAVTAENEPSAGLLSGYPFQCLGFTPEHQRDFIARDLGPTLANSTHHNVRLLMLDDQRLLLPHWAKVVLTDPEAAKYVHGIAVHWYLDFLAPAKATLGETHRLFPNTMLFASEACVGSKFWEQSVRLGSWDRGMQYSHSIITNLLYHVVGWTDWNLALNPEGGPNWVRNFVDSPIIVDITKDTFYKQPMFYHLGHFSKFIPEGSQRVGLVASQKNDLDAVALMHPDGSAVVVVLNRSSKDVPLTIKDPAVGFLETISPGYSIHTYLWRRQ

C[C@@H](CCC(=O)O)C(=O)O
inactive: Potency [1] > 11.4 µM | activity change, negative = inhibition [2] 3.57% | activity change, negative = inhibition [3] 5.4% | activity, negative = inhibition [4] 0.834% | Potency [5] > 46 µM | Potency [6] > 9.22 µM | Potency [7] | Potency [8]

CC(C)=CCNc1ncnc2c1c(C#N)cn2[C@H]1O[C@@H](CO)[C@@H](O)[C@@H]1O
inactive: Potency [1] > 11.4 µM | activity change, negative = inhibition [2] -1.6% | activity change, negative = inhibition [3] 6.29% | activity, negative = inhibition [4] 10.4% | Potency [5] > 46 µM | Potency [6] > 9.22 µM | Potency [7] | Potency [8]

CN1CCN(CC(=O)Nc2cccc3ccccc23)CC1
inactive: Potency [1] > 11.4 µM | activity change, negative = inhibition [2] -2.71% | activity change, negative = inhibition [3] 5.99% | activity, negative = inhibition [4] 15.2% | Potency [5] > 46 µM | Potency [6] > 9.22 µM | Potency [7] | Potency [8]

Cc1cc(=O)[nH]c(/N=C(\N)Nc2ccc(Cl)cc2)n1
inactive: Potency [1] > 11.4 µM | activity change, negative = inhibition [2] -8.26% | activity change, negative = inhibition [3] -9.44% | activity, negative = inhibition [4] -3.21% | Potency [5] > 46 µM | Potency [6] > 9.22 µM | Potency [7] | Potency [8]

Cc1cc(O)c(C(C)C)cc1CN1CCCCC1
inactive: Potency [1] > 11.4 µM | activity change, negative = inhibition [2] 10.4% | activity change, negative = inhibition [3] -29.6% | activity, negative = inhibition [4] 5.31% | Potency [5] > 46 µM | Potency [6] > 9.22 µM | Potency [7] | Potency [8]

O=C(O)CN1C(=O)O[C@@H](c2ccccc2)C1=O
inactive: Potency [1] > 11.4 µM | activity change, negative = inhibition [2] -1.65% | activity change, negative = inhibition [3] 11.5% | activity, negative = inhibition [4] -12.2% | Potency [5] > 46 µM | Potency [6] > 9.22 µM | Potency [7] | Potency [8]

CCCS(=O)(=O)O
inactive: Potency [1] > 11.4 µM | activity change, negative = inhibition [2] -5.23% | activity change, negative = inhibition [3] 0.712% | activity, negative = inhibition [4] 4.08% | Potency [5] > 46 µM | Potency [6] > 9.22 µM | Potency [7] | Potency [8]

C[N+](C)(C)c1ncnc2c1ncn2[C@@H]1C[C@H](O)[C@@H](CO)O1
inactive: Potency [1] > 11.4 µM | activity change, negative = inhibition [2] 2.41% | activity change, negative = inhibition [3] 9.78% | activity, negative = inhibition [4] 3.06% | Potency [5] > 46 µM | Potency [6] > 9.22 µM | Potency [7]

C[C@H](Br)C(=O)Nc1ccc(C(=O)O)c(O)c1
inactive: Potency [1] > 11.4 µM | activity change, negative = inhibition [2] 1.78% | activity change, negative = inhibition [3] -22.6% | activity, negative = inhibition [4] -4.23% | Potency [5] > 46 µM | Potency [6] > 9.22 µM | Potency [7] | Potency [8]

Cn1c(N)nc2c(nc(OCc3ccccc3)n2[C@@H]2O[C@H](CO)[C@@H](O)[C@@H]2O)c1=O
inactive: Potency [1] > 11.4 µM | activity change, negative = inhibition [2] 2.38% | activity change, negative = inhibition [3] 6.31% | activity, negative = inhibition [4] -1.71% | Potency [5] > 46 µM | Potency [6] > 9.22 µM | Potency [7] | Potency [8]

Cc1c(-c2nc(N)nc(C3CC3)c2C)nc(N)nc1C1CC1
inactive: Potency [1] > 11.4 µM | activity change, negative = inhibition [2] 2.87% | activity change, negative = inhibition [3] 4.67% | activity, negative = inhibition [4] 5.17% | Potency [5] > 46 µM | Potency [6] > 9.22 µM | Potency [7] | Potency [8]

Cc1ccc(C)c([C@@H]2NC(=O)c3ccccc3N2)c1
inactive: Potency [1] > 11.4 µM | activity change, negative = inhibition [2] -2.78% | activity change, negative = inhibition [3] -14.2% | activity, negative = inhibition [4] -1.94% | Potency [5] > 46 µM | Potency [6] > 9.22 µM | Potency [7] | Potency [8]

O=C1c2ccccc2C(=O)N1C1(C(=O)NC2(C(=O)O)CCCC2)CCCC1
inactive: Potency [1] > 11.4 µM | activity change, negative = inhibition [2] 0.0237% | activity change, negative = inhibition [3] 10.1% | activity, negative = inhibition [4] 0.797% | Potency [5] > 46 µM | Potency [6] > 9.22 µM | Potency [7] | Potency [8]

O=C(c1nc2ccc([N+](=O)[O-])cc2[nH]c1=O)[C@@H](O)c1ccc2c(c1)OCO2
inactive: Potency [1] > 11.4 µM | activity change, negative = inhibition [2] -1.57% | activity change, negative = inhibition [3] 2.9% | activity, negative = inhibition [4] 12.9% | Potency [5] > 46 µM | Potency [6] > 9.22 µM | Potency [7] | Potency [8]

C=CCNS(=O)(=O)c1ncnc2nc[nH]c12
inactive: Potency [1] > 11.4 µM | activity change, negative = inhibition [2] -7.02% | activity change, negative = inhibition [3] -12.1% | activity, negative = inhibition [4] 14.4% | Potency [5] > 46 µM | Potency [6] > 9.22 µM | Potency [7] | Potency [8]

Nc1ccc(Cc2ccc(N)c(C(=O)O)c2)cc1C(=O)O
inactive: Potency [1] > 11.4 µM | activity change, negative = inhibition [2] 12.6% | activity change, negative = inhibition [3] 16.6% | activity, negative = inhibition [4] 1.75% | Potency [5] > 46 µM | Potency [6] > 9.22 µM | Potency [7] | Potency [8]

CC(=O)Nc1ccccc1C=C1c2ccccc2-c2ccccc21
inactive: Potency [1] > 11.4 µM | activity change, negative = inhibition [2] -4.76% | activity change, negative = inhibition [3] 18% | activity, negative = inhibition [4] -16.5% | Potency [5] > 46 µM | Potency [6] > 9.22 µM | Potency [7] | Potency [8]

NNC(=O)[C@@H](O)[C@H](O)C(=O)NN
inactive: Potency [1] > 11.4 µM | activity change, negative = inhibition [2] -1.69% | activity change, negative = inhibition [3] 10.2% | activity, negative = inhibition [4] -2.25% | Potency [5] > 46 µM | Potency [6] > 9.22 µM | Potency [7] | Potency [8]

c1ccc2c(CC3NCCN3)cccc2c1
inactive: Potency [1] > 11.4 µM | activity change, negative = inhibition [2] 7.37% | activity change, negative = inhibition [3] -8.06% | activity, negative = inhibition [4] 1.71% | Potency [5] > 46 µM | Potency [6] > 9.22 µM | Potency [7] | Potency [8]
